Results reported in PubChem BioAssay (Tox21).
Activity calls are given as the source filed them. Calls come from the whole dose curve; as a rule, active = well fitted curve in the direction sought with a large enough effect in the repeat runs; inconclusive = weak or mixed curves; inactive = flat fitted curve, though single readings scatter.

assay: qHTS assay to test for compound auto fluorescence at 590 nm (red) in HepG2 cells (AID 720674); details: HepG2 autofluorescence, red 540/590 nm, 1 h; series mostly up to 91.3 µM
Excerpt: U.S. Tox21 Program National Center for Advancing Translational Sciences [NCATS] NIH Chemical Genomics Center [NCGC] U.S. Environmental Protection Agency [EPA] National Institutes of Environmental Health Sciences [NIEHS] National Toxicology Program [NTP] U.S. Food and Drug Administration [FDA] Tox21 Assay Overview: Compound auto fluorescence often interferes with screening of the compound library against various biological targets and signaling pathways. Some of these compounds may have fluorophoric properties. Such properties may interfere with the assay outputs resulting in false positives and/or negatives. To decrease such complications and ensure the compound activities are relevant in terms of biological response, the Tox21 10K compound library was screened for auto fluorescence. From the fluorophores used as reporter signals in our screening assays, the auto fluorescence equivalencies of compounds against three fluorophores have been evaluated: Triamterene, Fluorescein and Rose Bengal sodium for blue, green and red fluorescence, respectively. The fluorescence intensities were measured using Excitation/Emission wavelengths at 405/460nm, 485/535nm and 540/590nm for blue, green and red labels, respectively. This assay includes the red fluorescence data.
Tox21 Assay Protocol Summary: 2,000 HepG2 cells in 5 uL of culture medium (MEM containing 10% FBS) per well were dispensed into black wall/clear bottom 1536-well plates using a Multidrop Combi Dispenser (ThermoFisher Scientific, Waltham, MA). The assay plates were incubated overnight at 37 C to allow cell attachment to the well bottom, followed by the transfer of 23 nL compound or DMSO vehicle by a pintool work station (Kalypsys , San Diego, CA). After the assay plates were incubated for 1 hr at 37 C and 5% CO2, fluorescence intensities in the assay plates were measured by an Envision (PerkinElmer, Shelton, CT) plate reader using three labels for measuring blue, green and red fluorescence at […] 460, 535 and 590 nm respectively.
% is set by controls: 0 for no effect and ±100 for the full control effect.

Row | Compound | outcome | fluorescence, relative to Rose Bengal
1 | O=C(NN1CCCC1)NS(=O)(=O)c1ccc(Cl)cc1 | inactive | 
2 | O=C(O)COC(=O)Cc1ccccc1Nc1c(Cl)cccc1Cl |  | 0.242% [at 18.6 µM] (inactive)
3 | CCCCCOC(=O)COc1cc(N2C(=O)C3=C(CCCC3)C2=O)c(F)cc1Cl | inactive | 
4 | CC(=O)O[C@H]1C[C@@H]2CC[C@@H]3[C@H](CC[C@@]4(C)[C@H]3C[C@H]([N+]3(C)CCCCC3)[C@@H]4OC(C)=O)[C@@]2(C)C[C@@H]1N1CCCCC1 | inactive | 
5 | Cc1ccc(C(C)c2ccc(C)c(C)c2)cc1C | inactive | 
6 | Cc1ccc(C)o1 | inactive | 
7 | CCOC(=O)C1=C(C)NC(C)=C(C(=O)OC)C1c1cccc([N+](=O)[O-])c1 (stereo not given) | inactive | 
8 | O=C(c1ccccc1)c1ccc2n1CCC2C(=O)O (stereo not given) | inactive | 
9 | CC(=O)[C@@]1(O)CC[C@H]2[C@@H]3C[C@H](C)C4=CC(=O)CC[C@]4(C)[C@H]3CC[C@@]21C | inactive | 
10 | CCCCOc1cc(C(=O)OCCN(CC)CC)ccc1N |  | -0.373% [at 18.6 µM] (inactive)
11 | S=C(S)NCCNC(=S)S | inactive | 
12 | CCCCCCCCCCCCCCCC(=O)OC/C=C(C)/C=C/C=C(C)/C=C/C1=C(C)CCCC1(C)C | inactive | 
13 | CCOc1cc(OCC)c(C(=O)CCC(=O)O)cc1OCC | inactive | 
14 | NC(N)=N/N=C/c1c(Cl)cccc1Cl | inactive | 
15 | CCCCOc1ccc(CC(=O)NO)cc1 |  | 0.376% [at 18.6 µM] (inactive)
16 | CC[C@@H]1C[C@H](N(Cc2cc(C(F)(F)F)cc(C(F)(F)F)c2)C(C)=O)c2cc(C(F)(F)F)ccc2N1C(=O)OC(C)C | inactive | 
17 | CCCC[C@H]1CN(CC2CCOCC2)C(=O)OC12CCN(C1(C)CCN(C(=O)c3c(C)ncnc3C)CC1)CC2 | inactive | 
18 | C=CC(=O)OCCOC(=O)CCC(=O)O | inactive | 
19 | NCCCN(CCO)CCO | inactive | 
20 | Cc1cccc(OCCOc2cccc(C)c2)c1 | inactive | 

Row | Compound | outcome | fluorescence, relative to Rose Bengal
21 | CCCCCOC(=O)c1ccc(O)cc1 | inactive | 
22 | Cc1cccc(C(C)(C)C)c1O | inactive | 
23 | CC(C)CC=O | inactive | 
24 | O=C(/C=C/c1ccc(O)c(O)c1)O[C@@H]1C[C@](O)(C(=O)O)C[C@@H](O)[C@H]1O | inactive | 
25 | C=C(C)C(=O)OCCN(C)C | inactive | 
26 | O=c1[nH]cnc2ccccc12 | inactive | 
27 | N#CCCNCCC#N | inactive | 
28 | CCOC(=O)[C@H](CCc1ccccc1)N[C@H]1CCc2ccccc2N(CC(=O)O)C1=O | inactive | 
29 | O=C1c2cccc(O)c2C(=O)c2c(O)cc(CO)cc21 | inactive | 
30 | NC1CCN(c2nc3c(cc2F)c(=O)c(C(=O)O)cn3-c2ccc(F)cc2F)C1 (stereo not given) | inactive | 
31 | Cc1ccccn1 | inactive | 
32 | C=CCCCCCC | inactive | 
33 | N#Cc1cc2ccccc2c2ccccc12 | inactive | 
34 | O=C(O)C(c1ccc(Cl)cc1)c1ccc(Cl)cc1 | inactive | 
35 | CC(C)(C)c1cc(CCC(=O)OCC(COC(=O)CCc2cc(C(C)(C)C)c(O)c(C(C)(C)C)c2)(COC(=O)CCc2cc(C(C)(C)C)c(O)c(C(C)(C)C)c2)COC(=O)CCc2cc(C(C)(C)C)c(O)c(C(C)(C)C)c2)cc(C(C)(C)C)c1O | inactive | 
36 | SC1CCCC1 | inactive | 
37 | CCN(CC)C(C)=O | inactive | 
38 | COc1ccccc1OC(=O)Oc1ccccc1OC | inactive | 
39 | CC[C@]12CCCN3CCc4c(n(c5ccccc45)C(=O)C1)[C@@H]32 |  | -0.674% [at 18.6 µM] (inactive)
40 | O=C(O)c1cccc(N(Cc2cccnc2)c2ccc(OC(F)F)c(OC(F)F)c2)c1 | inactive | 
